A short description of assay [1]: Caspase-3/7 induction in CHO-K1 cells by small molecules, qHTS cell viability counter screen (AID 1346979). Note: nearly all actives have a fitted effect of over 35% in size. The settings on record: CellTiter-Fluor fluorescence, 17 h; series mostly up to 92.4 µM. Summed up:
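Cytotoxicity counter screen run in parallel with the caspase-3/7 assay: CHO-K1 cells, 16hr compound treatment at 37C, then CellTiter-Fluor for 1hr before fluorescence reading.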
In general terms: In qHTS, concentration-response curves come from the screen itself.

The nature of assay [2]: Caspase-3/7 induction in CHO-K1 cells by small molecules, qHTS assay (AID 1346980). Note: nearly all actives have a fitted effect of over 15% in size. The settings on record: CHO-K1 caspase-3/7 induction, Caspase-Glo luminescence, 17 h; series mostly up to 92.4 µM. Summed up: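 Wild-type CHO-K1 cells exposed to compounds for 17hr at 37 C, 5% CO2. Caspase-3/7 activity then measured by Caspase-Glo 3/7 luminescence after 30min at room temperature.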

Assay [3] can be described thus: Caspase-3/7 induction in HepG2 cells by small molecules, qHTS cell viability counter screen (AID 1346981). Note: nearly all actives have a fitted effect of over 30% in size. The conditions noted are these: CellTiter-Fluor fluorescence, 17 h; series mostly up to 92.4 µM. In short, it runs like this:
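Cell viability is measured as a cytotoxicity counter screen alongside the Caspase-Glo 3/7 readout in identical wells. Wild-type HepG2 cells are treated with test compounds for 16 hr at 37 C before CellTiter-Fluor addition and a 1-hr incubation.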

Assay [4] deals with Nuclear receptor subfamily 1 group I member 2 (Homo sapiens) (UniProt O75469). As to the kind of experiment: Human pregnane X receptor (PXR) small molecule agonists, qHTS assay (AID 1346982). Note: nearly all actives have a fitted effect of over 35% in size. The conditions noted are these: PXR-Luc HepG2, CYP3A4 luciferase reporter, 24 h; series mostly up to 92.4 µM. In short, it runs like this:
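Cells: HepG2 stably carrying PXR-Luc. Medium held 5% charcoal-stripped FBS. Compounds in DMSO added after 5 hr plating, incubated 24 hr, then luminescence quantified with ONE-Glo.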

The target of assay [5] is Cytochrome P450 2D6 (Homo sapiens) (UniProt P10635). The assay can be described thus: Cytochrome P450 Family 2 Subfamily D Member 6 (CYP2D6) small molecule antagonists: luciferase reporter qHTS assay (AID 1671196). Note: nearly all actives have a fitted effect of over 50% in size. The settings on record: P450-Glo CYP2D6 enzyme assay, luciferin luminescence, 1 h; series mostly up to 115 µM. In short, it runs like this:
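Enzyme and proluciferin substrate were first combined with test chemical for 10 min at room temperature. Adding NADPH regeneration solution started a 1 h reaction, stopped with luciferin detection reagent and read by luminescence 20 min later.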
(A reporter such as luciferase makes a cellular process visible.)

Assay [6] has as its target Cytochrome P450 2C9 (Homo sapiens) (UniProt P11712). As to the kind of experiment: Cytochrome P450 Family 2 Subfamily C Member 9 (CYP2C9) small molecule antagonists: luciferase reporter qHTS assay (AID 1671198). Note: nearly all actives have a fitted effect of over 50% in size. The conditions noted are these: P450-Glo CYP2C9 enzyme assay, luciferin luminescence; series mostly up to 53 µM. In short, it runs like this: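 P450-Glo proluciferin substrate with CYP2C9 enzyme; 10 min RT preincubation, then NADPH regeneration 1 h at 37C; luciferin detection reagent 20 min RT, luminescence in relative luminescence units.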

For assay [7], the target named is Cytochrome P450 2C19 (Homo sapiens) (UniProt P33261). As to the kind of experiment: Cytochrome P450 Family 2 Subfamily C Member 19 (CYP2C19) small molecule antagonists: luciferase reporter qHTS assay (AID 1671197). Note: nearly all actives have a fitted effect of over 65% in size. The settings on record: P450-Glo CYP2C19 enzyme, luciferin luminescence, 1 h; series mostly up to 52.9 µM. In short, it runs like this: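 Light output is proportional to CYP2C19 activity: proluciferin substrate is converted to luciferin, then detected by a luciferin detection reagent that also stops the 1 h, 37C NADPH-driven reaction. Ketoconazole serves as positive control.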

Assay [8] deals with Nuclear receptor subfamily 1 group I member 2 (Homo sapiens) (UniProt O75469). As to the kind of experiment: CYP3A4 induction through human pregnane X receptor (PXR) by small molecules, qHTS assay (AID 1346984). Note: nearly all actives have a fitted effect of over 40% in size. The conditions noted are these: DPX-2 HepG2 PXR, CYP3A4-luciferin luminescence, 24 h; series mostly up to 46.1 µM. In short, it runs like this:
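Quantitative HTS in DPX-2 cells, i.e. HepG2 transfected with PXR response element and CYP3A4-promoter luciferase. Compounds in DMSO incubated 24hr at 37C; then P450-Glo CYP3A4 substrate, 3uM final, 3hr; One-Glo luminescence.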

We go through 24 compounds from PubChem BioAssay (Tox21).

Structures are written as SMILES. “And” between values parts separate entries of the source, which are not always exact repeats. Equal entries are not always repeated. Inconclusive results are not listed. The source made the active and inactive calls. Calls come from the whole dose curve; as a rule, active = well fitted curve in the direction sought with a large enough effect in the repeat runs; inconclusive = weak or mixed curves; inactive = no such curve, though single readings can be large; an effect the other way counts as inactive or inconclusive.
Potency is the fitted concentration of half-maximal effect.

Sequence of Cytochrome P450 2C9 (Homo sapiens) (P11712 whole entry, looked up): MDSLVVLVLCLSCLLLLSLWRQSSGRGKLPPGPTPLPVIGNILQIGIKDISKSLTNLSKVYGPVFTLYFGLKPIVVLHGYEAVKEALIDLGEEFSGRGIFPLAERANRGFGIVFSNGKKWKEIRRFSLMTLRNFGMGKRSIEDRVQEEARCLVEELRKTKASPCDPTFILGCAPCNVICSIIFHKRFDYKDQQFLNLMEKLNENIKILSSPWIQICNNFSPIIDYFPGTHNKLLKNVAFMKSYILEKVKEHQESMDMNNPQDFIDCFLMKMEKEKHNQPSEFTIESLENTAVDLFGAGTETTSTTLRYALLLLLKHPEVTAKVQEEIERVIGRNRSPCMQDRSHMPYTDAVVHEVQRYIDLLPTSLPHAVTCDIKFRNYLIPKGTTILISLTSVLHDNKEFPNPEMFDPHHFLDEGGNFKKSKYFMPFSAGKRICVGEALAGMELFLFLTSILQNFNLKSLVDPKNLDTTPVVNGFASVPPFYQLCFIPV
Sequence of Cytochrome P450 2D6 (Homo sapiens) (P10635 whole entry, looked up): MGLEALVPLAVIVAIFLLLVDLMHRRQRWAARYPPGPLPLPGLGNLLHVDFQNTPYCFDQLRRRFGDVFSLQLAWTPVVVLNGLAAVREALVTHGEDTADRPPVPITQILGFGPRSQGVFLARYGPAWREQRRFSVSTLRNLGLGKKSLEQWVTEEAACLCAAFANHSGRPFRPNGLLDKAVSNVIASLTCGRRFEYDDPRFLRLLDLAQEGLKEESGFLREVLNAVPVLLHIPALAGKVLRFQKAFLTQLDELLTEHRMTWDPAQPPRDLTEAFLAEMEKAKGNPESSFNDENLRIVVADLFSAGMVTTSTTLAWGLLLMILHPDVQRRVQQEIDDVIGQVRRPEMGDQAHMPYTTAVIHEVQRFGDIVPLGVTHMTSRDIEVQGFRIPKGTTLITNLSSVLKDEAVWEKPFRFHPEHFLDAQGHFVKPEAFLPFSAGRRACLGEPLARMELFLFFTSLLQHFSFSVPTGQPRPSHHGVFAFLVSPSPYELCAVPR
Sequence of Cytochrome P450 2C19 (Homo sapiens) (P33261 whole entry, looked up): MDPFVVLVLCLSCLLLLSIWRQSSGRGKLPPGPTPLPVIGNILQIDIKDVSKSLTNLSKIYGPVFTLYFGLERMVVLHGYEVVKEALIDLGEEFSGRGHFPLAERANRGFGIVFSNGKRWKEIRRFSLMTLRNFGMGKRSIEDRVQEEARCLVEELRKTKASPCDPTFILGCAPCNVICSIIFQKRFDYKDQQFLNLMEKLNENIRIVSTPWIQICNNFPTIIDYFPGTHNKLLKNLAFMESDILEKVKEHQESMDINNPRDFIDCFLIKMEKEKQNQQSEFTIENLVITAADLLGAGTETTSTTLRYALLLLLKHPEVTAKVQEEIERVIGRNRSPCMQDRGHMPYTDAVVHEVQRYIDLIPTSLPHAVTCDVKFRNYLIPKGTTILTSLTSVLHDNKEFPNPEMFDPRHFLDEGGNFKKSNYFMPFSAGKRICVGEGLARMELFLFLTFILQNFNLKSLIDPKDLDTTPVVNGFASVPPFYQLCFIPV
Sequence of Nuclear receptor subfamily 1 group I member 2 (Homo sapiens) (O75469 whole entry, looked up): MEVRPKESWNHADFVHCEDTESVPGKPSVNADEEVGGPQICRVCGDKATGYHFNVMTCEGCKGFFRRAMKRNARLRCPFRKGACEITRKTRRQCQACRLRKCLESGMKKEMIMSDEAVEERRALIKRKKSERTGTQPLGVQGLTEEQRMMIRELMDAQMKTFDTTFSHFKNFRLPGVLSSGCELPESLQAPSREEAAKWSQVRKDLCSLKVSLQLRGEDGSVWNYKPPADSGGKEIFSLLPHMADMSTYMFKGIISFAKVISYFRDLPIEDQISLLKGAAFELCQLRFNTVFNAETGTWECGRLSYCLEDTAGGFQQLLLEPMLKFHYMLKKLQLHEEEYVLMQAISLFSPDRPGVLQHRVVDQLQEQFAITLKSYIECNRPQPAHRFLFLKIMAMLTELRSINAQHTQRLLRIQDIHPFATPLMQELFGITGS

For the compound `CSc1ccc(C(=O)c2[nH]c(=O)[nH]c2C)cc1`, the Potency result in assay [1], in assay [2], in assay [3], in assay [4], in assay [5] and in assay [6] was “inactive” throughout.

For `CCCN(CCC)C(=O)C(CCC(=O)OCCCN1CCN(CCOC(=O)Cc2c(C)n(C(=O)c3ccc(Cl)cc3)c3ccc(OC)cc23)CC1)NC(=O)c1ccccc1` (stereo unspecified), the Potency in assay [1] is 26.6 µM (active); in assay [3], 26.6 µM (active); in assay [4] it was 10.6 µM (active); in assay [5], 27.5 µM (active); in assay [6], 4.9 µM (active). Also, the Potency entry in assay [2] was “inactive”.

Turning to `O=C1CCCc2c1cc1ccc3cccc4ccc2c1c34`, the Potency result in assay [1], in assay [2], in assay [3] and in assay [5] was “inactive” throughout. For the same compound, the results for the Potency in assay [4], in assay [7] and in assay [6] were 17.4 µM (active), 18.1 µM (active) and 5.71 µM (active), respectively.

Take `Cc1cc(O)c(Cl)c(C)c1Cl`: the Potency result in assay [1], in assay [2], in assay [3], in assay [4], in assay [5] and in assay [6] was “inactive” throughout. Further, the Potency in assay [7] was 56.4 µM (active).

As to `O=c1cc(-c2ccc(O)cc2)oc2cc(O)cc(O)c12`, the Potency was 55.2 µM (active) and 43.3 µM (active) in assay [1]; 27.7 µM (active) and 61.1 µM (active) in assay [3]; 24.7 µM (active) and 24.3 µM (active) in assay [4]; 64.1 µM (active) in assay [5]; 32.1 µM (active) and 39.9 µM (active) in assay [7]; 36.1 µM (active) and 39.9 µM (active) in assay [6]. Also, the Potency result in assay [2] was “inactive”.

As for `CCCC(c1cc(C(C)(C)C)c(O)cc1C)c1cc(C(C)(C)C)c(O)cc1C`, the Potency in assay [1] is 13.9 µM (active); in assay [3] it was 22 µM (active); in assay [4], 1.96 µM (active); in assay [5], 28.6 µM (active); in assay [7], 9.05 µM (active); in assay [6], 3.6 µM (active). Besides, in assay [2], the Potency entry was “inactive”.

For `Cc1cc(O)c(C(C)(C)C)cc1Sc1cc(C(C)(C)C)c(O)cc1C`, the Potency is 2.73 µM (active) in assay [1]; 54.4 µM (active) in assay [3]; 10.8 µM (active) in assay [4]; 25.1 µM (active) in assay [5]; 2.51 µM (active) in assay [6]. Also, the Potency entry in assay [2] was “inactive”.

With `CCCCCCCC/C=C\CCCCCCCCOCCO`, the Potency was 35.5 µM (active) in assay [1]; 35.5 µM (active) in assay [3]; 3.98 µM (active) in assay [4]; 46.3 µM (active) in assay [7]; 29.2 µM (active) in assay [6]. The Potency result in assay [2] and in assay [5] was “inactive” each time.

For the compound `O=C(Nc1cccc(Cl)c1)OCC#CCCl`, the Potency was 30.6 µM (active) in assay [1], 27.3 µM (active) in assay [3], 13.7 µM (active) in assay [4] and 8.94 µM (active) in assay [7]. In addition, the Potency entry in assay [2] is “inactive”.

For the compound `O=C1CCCCCN1SSN1CCCCCC1=O`, the Potency in assay [1] is 54.5 µM (active); in assay [7] it was 35.6 µM (active). In addition, the Potency entry in assay [2], in assay [3] and in assay [5] was “inactive” each time.

In the case of `CC(C)(C)c1ccc(C(=O)O)cc1`, the Potency entry in assay [1], in assay [2], in assay [3], in assay [5], in assay [7] and in assay [6] was “inactive” each time.

Turning to `CNc1ccc(O)cc1`, the Potency in assay [1] is 13.7 µM (active); in assay [3], 54.4 µM (active); in assay [5] it was 12.6 µM (active); in assay [7] it was 15.9 µM (active); in assay [6], 22.4 µM (active). Besides, the Potency result in assay [2] is “inactive”.

For `C=CC(=O)OCC(CO)(COC(=O)C=C)COC(=O)C=C`, the Potency was 2.74 µM (active) and 6.11 µM (active) in assay [1]; 2.44 µM (active) and 6.11 µM (active) in assay [2]; 17.3 µM (active) and 21.7 µM (active) in assay [3]; 40.1 µM (active) and 63.3 µM (active) in assay [5]; 11.3 µM (active) and 11.2 µM (active) in assay [6].

Consider `NC(=O)N1C(=O)C(C(=O)c2cc(Cl)cs2)c2cc(F)c(Cl)cc21` (stereo unspecified), for which the Potency in assay [1] is 61.1 µM (active); in assay [3], 54.5 µM (active); in assay [6], 6.33 µM (active). In addition, the Potency entry in assay [2] was “inactive”.

On to `Oc1ccc(C2(c3ccc(O)cc3)CC3CC2C2CCCC32)cc1` (stereo unspecified), for which the Potency in assay [1] was 46.6 µM (active); in assay [3] it was 52.3 µM (active); in assay [6], 38.4 µM (active). For the same compound, the Potency result in assay [2] and in assay [5] was “inactive” in each case.

As to `CCCCN1CCCC[C@H]1C(=O)Nc1c(C)cccc1C`, the Potency result in assay [1], in assay [2], in assay [3] and in assay [6] was “inactive” in each case.

Regarding `Oc1ccc(N=Nc2ccccc2)cc1`, the Potency in assay [1] is 61.9 µM (active); in assay [3] it was 55.2 µM (active); in assay [4], 34.8 µM (active); in assay [7], 20.3 µM (active); in assay [6], 36.1 µM (active). In addition, in assay [2], the Potency result is “inactive”.

As for `CCCCCCCCn1sc(Cl)c(Cl)c1=O`, the Potency is 2.73 µM (active) in assay [1]; 61.1 µM (active) in assay [4]; 28.3 µM (active) in assay [5]; 6.33 µM (active) in assay [7]; 3.17 µM (active) in assay [6]. For the same compound, the Potency entry in assay [2] is “inactive”.

Consider `CS(=O)(=O)CCNCc1ccc(-c2ccc3ncnc(Nc4ccc(OCc5cccc(F)c5)c(Cl)c4)c3c2)o1`, for which the Potency is 23.7 µM (active) in assay [1], 29.8 µM (active) in assay [3] and 8.71 µM (active) in assay [7]. For the same compound, in assay [2], the Potency result is “inactive”.

As to `Cc1onc(-c2c(Cl)cccc2Cl)c1C(=O)N[C@@H]1C(=O)N2[C@@H]1SC(C)(C)[C@@H]2C(=O)O`, the Potency entry in assay [1], in assay [2], in assay [3] and in assay [4] was “inactive” each time. Besides, the Potency in assay [6] was 13.8 µM (active).

Regarding `CSc1ccc2c(c1)C(N1CCN(C)CC1)Cc1ccccc1S2` (stereo unspecified), the Potency in assay [1] is 29.8 µM (active); in assay [8], 25.1 µM (active); in assay [5], 1.74 µM (active); in assay [7], 34.7 µM (active). In addition, the Potency result in assay [2] and in assay [4] was “inactive” each time.

As to `Nc1ccc2cc(S(=O)(=O)O)cc(O)c2c1N=Nc1ccccc1C(F)(F)F`, the Potency in assay [1] is 54.5 µM (active); in assay [3], 54.5 µM (active); in assay [7], 79.6 µM (active); in assay [6], 63.3 µM (active). The Potency entry in assay [2] and in assay [4] was “inactive” in each case.

Take `CCc1oc2ccccc2c1C(=O)c1cc(Br)c(O)c(Br)c1`: the Potency entry in assay [1], in assay [2], in assay [3], in assay [5] and in assay [7] was “inactive” each time.

For `CCN(CCC#N)c1ccc(N=Nc2c(Cl)cc([N+](=O)[O-])cc2Cl)cc1`, the values for the Potency in assay [1] and in assay [4] were 48.6 µM (active) and 12.2 µM (active), respectively. The Potency result in assay [2], in assay [5] and in assay [7] was “inactive” in each case.
